This is one part of a sample in which hits are shown more often than they occur.
Pf Dd2 growth – Plasmodium falciparum Dd2 growth inhibition; P. falciparum Dd2 growth, SYBR Green, 72 h; Potency, µM (highest dose often 28.9 µM), actives largely listed as inhibitors; 120,000 compounds, 4.3% hits; active = well fitted inhibition curve with a large enough effect; also: nearly all actives have a fitted effect of over 65% in size
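Readout: SYBR Green fluorescence, 485 nm excitation, 535 nm emission, after ~16 h lysis at 37C. Before that, Dd2-infected red cells (2.5% hematocrit) grew 72 h with compound, 29 uM top final concentration.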
A number is an active result; . = inactive; [ ] = dose if it differs, or a comment.

SMILES	Pf Dd2 growth
CCc1ccc(NC(=O)CSC2=Nc3ccccc3C3=NC(CC(=O)NC4CCCCC4)C(=O)N23)cc1 (stereo unspecified)	.
CCCCN(C)CCCNC(=O)Cn1ncc2c3ccccc3n(Cc3ccccc3F)c2c1=O	5.6µM
Cc1ccc(CNC(=O)c2ccc3c(c2)c(C)c(C)n3Cc2ccc(Cl)cc2)o1	10µM
CC(=O)c1ccc(NC(=O)Cn2ccn3nc(-c4ccccc4)c(CO)c3c2=O)cc1	.
CNC(=O)N1CCC(C2CCN(C(=O)c3cccn3C)C2)CC1 (stereo unspecified)	.
CCOC(=O)c1c(C)n(-c2ccccc2)c2ccc(OC(=O)c3c(F)cccc3F)cc12	.
Cc1cccc(C(=O)N2C(C(=O)NC3CC3)COC23CCN(C(=O)C(C)(C)C)CC3)c1 (stereo unspecified)	.
Cc1ccc(O[C@H]2CCOC[C@H]2NC(=O)CCc2c(C)noc2C)cn1	.
Cc1ccc(NC(=O)c2c(NC(=O)c3ccccc3)sc3c2CCC3)cc1	.
CCCCc1ncc[nH]1	.
Cc1cccc(NC(=O)c2c(Br)sc3c2CCCC3)c1	.
COc1ccc(-c2cc(N3CCCC(NC(=O)c4ccc5[nH]ccc5c4)C3)n[nH]2)cc1 (stereo unspecified)	10µM
CN1Cc2ccc(NCc3ccccc3)nc2C(C)(C(=O)NCc2cccnc2)C1 (stereo unspecified)	.
COc1cccc(-c2cc(C3CCN(C(=O)Nc4ccc(F)cc4)CC3)[nH]n2)c1	5.6µM
O=C(NCCC1=CCCCC1)C1(CCO)CCN(c2ncccn2)C1 (stereo unspecified)	.
CCc1nc2c(c(-c3ccc(Cl)cc3)n1)CN([S+](=O)([O-])c1ccc(C)cc1)CC2	.
CC1(C(=O)Nc2ccccc2)CN(Cc2ccccc2)Cc2ccc(N3CCOCC3)nc21 (stereo unspecified)	.
Cc1cc(-c2cc3c(cn2)CN(Cc2cccs2)CCN3)ccn1	.
COc1cc2c(cc1OC)C(CNC(=O)c1ccccc1)N(C(=O)Nc1cccc(F)c1)CC2 (stereo unspecified)	.
Cc1ccccc1CSc1cn(CC(=O)N2CCCCCC2)c2ccccc12	.
CCNC(=O)N1Cc2[nH]cnc2C[C@H]1c1nc(-c2ccc(F)c(Cl)c2)no1	.
CCCN1CCC(N2CCCC(Cc3ccccc3)(C(=O)OCC)C2)CC1 (stereo unspecified)	5µM
O=C1c2[nH]nc(-c3ccccc3O)c2C(c2ccc(F)cc2)N1CCO (stereo unspecified)	.
Cc1ccc(Cl)cc1NC(=O)C1CCN(c2nnc(C)c3c(C)n(-c4ccccc4)nc23)CC1	.
O=C(NC1CCCCC1)c1ccc(Cn2c(SCc3ccccc3F)nc3cccnc32)cc1	.
SMILES	Pf Dd2 growth
CCOC(=O)N1CCc2c(sc3c2c(=O)n(CCc2ccccc2)c(=O)n3Cc2ccc(C)cc2C)C1	2.5µM
CCOC(=O)C1(Cc2cccc(OC)c2)CCCN(C(=O)COc2ccccc2)C1 (stereo unspecified)	.
O=C(NCCc1ccccc1)N1CCC(c2noc(-c3ccccn3)n2)C1 (stereo unspecified)	.[5.79 µM]
COc1ccc(C(=O)N[C@H]2C[C@H]3C(=O)NC[C@@H](CCC(=O)NCc4cccnc4)N3C2)cc1	.
COCCOC1CN(C2CCN(Cc3ccncc3)CC2)C12CCCCC2 (stereo unspecified)	.
COc1cc2c(cc1OC)C(COc1ccc(C(C)C)cc1)N(C(=O)COc1ccccc1)CC2 (stereo unspecified)	11.2µM
CNC(=O)N1CCC(OC2CCN(S(C)(=O)=O)CC2)CC1	.
O=C(NC[C@H]1O[C@@H](CC(=O)N2CCN(c3ccc(F)cc3)CC2)[C@H](O)[C@@H]1O)C1CC1	.
COc1ccc(N2CCN(C(=O)c3c(C)nn(-c4ccc(F)cc4)c3-n3cccc3)CC2)cc1	.
CCn1cc(S(=O)(=O)N2CCCCCCN(C)C(=O)[C@@H]3CCC[C@@H]32)cn1	.
Cc1ccc(OCC(=O)NCCC2CCN(C(=O)Nc3ccc(F)cc3)CC2)cc1	13µM
CCc1ccc(CNC(=O)Cn2c(-c3cccs3)cc3cc(F)ccc32)cc1	.
O=C(CC1CCCC1)NCC(=O)N1CCCCCCNC(=O)CC1c1ccccc1 (stereo unspecified)	.
CCOc1ccccc1CN1CCC2(CCN(C(=O)c3ccc(OC)cc3)CC2)Oc2ccccc21	.
COc1ccc(CCc2nc3nccc(-c4ccc(OC)cc4)n3n2)cc1	.
COc1ccc(N2CC(NC(=O)c3cc(C(C)C)n4ncnc4n3)CC2=O)cc1 (stereo unspecified)	.
CCCN(CCC)CCCNC(=O)c1cc2c(-c3ccc(Cl)cc3)nn(C)c2s1	8.9µM
c1ccc(C2CCCN(CCNc3ncncn3)C2)cc1 (stereo unspecified)	.
COc1ccc(CNC(=O)Cc2c(C)c3cc4c(C)coc4c(C)c3oc2=O)cc1	.
O=C(CSc1ccccn1)NCc1cccnc1N1CCOCC1	.
O=C(Cn1nc2c(cc1=O)CCCCC2)N1CCC(c2ccccc2)CC1	.
Cc1ccc(N(CC(O)Cn2c3ccccc3c3ccccc32)S(=O)(=O)c2ccc(F)cc2)cc1 (stereo unspecified)	13µM
COCCNC(=O)C[C@@H]1C[C@H]2O[C@H](CNC(=O)Nc3cccnc3)[C@@H](O)[C@H]2O1	.
CCOc1ccc(CNC(=O)c2[nH]c3ccccc3c2Sc2ccc(C)cc2)cc1	.
COC1CCC12CCN(C(=O)Cc1cccnc1)CC2 (stereo unspecified)	.
SMILES	Pf Dd2 growth
CC1=C[C@@H](CNC(=O)C(C)C)[C@H](C(C)C)C[C@H]1Cc1nc2ncccc2[nH]1	.
CN1CCN(c2nc3c(c(=O)[nH]2)CCN(Cc2cccnc2)CC3)CC1	.[5.79 µM]
CCOC(=O)N1CCN(C(=O)c2ccc3c(c2)N(Cc2cccc(Cl)c2)C(=O)c2ccccc2S3=O)CC1 (stereo unspecified)	.
CC(Sc1nc(=O)cc(N)n1CCc1ccccc1)C(=O)Nc1ccccc1C#N (stereo unspecified)	11µM
CNC(=O)N1CCC(C2CCN(C3CCN(C(C)=O)CC3)C2)CC1 (stereo unspecified)	.
CCOc1ccccc1NC(=O)c1nn(-c2ccc(OC)cc2)c(=O)c2c1c1ccccc1n2C	.
O=C1CC(c2ccccc2)N(C(=O)CNC(=O)Cn2c(=O)oc3ccccc32)CCCCCCN1 (stereo unspecified)	10µM
CCCN(CC1CCOC1)S(=O)(=O)c1ccc(Cl)cc1 (stereo unspecified)	.[5.79 µM]
O=C(CSc1nc2c([nH]c3ccccc32)c(=O)n1-c1ccc(Cl)cc1)NC1CCCCC1	13µM
CCOC(=O)c1ccc(CNC(=O)c2cn(CCCc3ccccc3)nn2)o1	.
O=C(c1ccc(F)cc1)n1nc(-c2ccccc2)nc1NCc1ccco1	.
CCCN1C(=O)c2[nH]nc(-c3ccc(OC)cc3)c2C1c1ccccn1 (stereo unspecified)	.
COc1ccc(C(=O)N2CCCC(c3nc(-c4cnccn4)no3)CCNC(=O)CC2)cc1F (stereo unspecified)	.
COc1ccccc1N1CCN(C(=O)C[C@@H]2O[C@H](CNS(=O)(=O)c3ccc(Cl)cc3)[C@@H](O)[C@H]2O)CC1	.
COc1ccc2[nH]c3c(c2c1)CCN(C(=O)c1cccc(Cl)c1)C3c1ccc(F)cc1 (stereo unspecified)	.
CC(=O)N1CC[C@H](c2nc3ccc(C(F)(F)F)cc3[nH]2)C1	.
CCOc1ccccc1CN1CCc2nc(N(C)C)[nH]c(=O)c2CC1	.[5.79 µM]
Cc1nc(N2CCC(NC(=O)c3cc4ccccc4[nH]3)CC2)cc(C(F)(F)F)n1	2µM
Cc1ccc(C)c(Cn2c3ccccc3c3cnn(CC(=O)NCC(C)c4ccccc4)c(=O)c32)c1 (stereo unspecified)	.
O=c1[nH]c(C2CCCN(Cc3ccccc3)C2)nn1-c1ccc(Cl)cc1 (stereo unspecified)	.
COCCc1noc(CC2CCOC3(CCN(C(=O)c4ccccn4)CC3)C2)n1 (stereo unspecified)	.
CN(C)[C@@H]1CN(C(=O)C2CCCCC2)CC[C@@H]1CO	.

Compound activity: PubChem BioAssay, National Center for Advancing Translational Sciences (NCATS)
